# LASV entry inh: Lassa virus entry inhibition | Lassa virus pseudotyped entry inhibition, cell-based qHTS | Potency, µM (highest dose often 49.2 µM), actives largely listed as inhibitors | 18,000 compounds, 4.1% hits | AID 720533
# MARV entry inh: inhibitors of Marburg virus binding or entry into cells | Marburg virus pseudotype entry/binding inhibition, cell-based | AID 720532 | 18,000 compounds, 6.5% hits | Potency, µM (top dose mostly 49.2 µM), actives largely listed as inhibitors
# A number is an active result; . = inactive; ? = inconclusive; / = no result shown; + = active, no number; ! = repeats disagree; [ ] = another dose, or the depositor's remark. Hits are enriched below; roughly 8% of the tested compounds scored in any of these assays. Calls follow the shape of the full dose curve; tested in HEK293 cells.
SMILES,LASV entry inh,MARV entry inh
Cc1cccc([C@H]2[C@@H]3C=CCC[C@@]3(C)C(=O)N2Cc2ccccc2)c1,.,.
CCN1C(=O)NC(c2cccc(F)c2)C(C(=O)OC)=C1C (stereo unspecified),.[8.59 µM],.[8.59 µM]
CCCCCCCCCCCC1=C(O)C(=O)C=C(O)C1=O,28µM!,.
CN(C)Cc1ccccc1-c1ccc2ncnc(NCc3cccs3)c2c1,.,8.9µM
CC(C)[C@@H]1CC[C@@H](C)C[C@H]1OC(=O)c1ccccc1O,.,.
C[C@H]1[C@@H](C(=O)N2CCCC2)CC(=O)C(=NOCc2ccccc2)C[C@H]1c1ccccc1,/,.[8.59 µM]
CCCCCCCCCCCCCCCC[N+](C)(C)C,?,8.9µM!
Cc1cc(C)c(-c2cc([C@H](C)ON=C[C@@H](C)[C@H](OCc3ccccc3)C(C)C)on2)c(C)c1,.[8.59 µM],.[8.59 µM]
CC1CC[C@@]2(OC1)OC1C(O)C3C4CC[C@H]5CC(O[C@@H]6O[C@@H](CO)[C@H](OC7OC(CO)C(O)C(OC8OCC(O)C(O)[C@H]8O)[C@@H]7O[C@@H]7OC(CO)[C@H](O)[C@@H](O[C@@H]8OC(CO)C(O)C(O)C8O)C7O)C(O)C6O)C(O)C[C@]5(C)C4CC[C@]3(C)C1C2C (stereo partly specified),14µM,?
CNC(=O)Oc1ccc2c(c1)[C@]1(C)CCN(C)[C@@H]1N2C,.,.
COC(=O)c1cc(CNC(=O)c2ccccn2)cc(NC(=O)c2ccccc2OC)c1,.,.
COc1ccc2c(c1)-c1nc(-n3ncc(C(=O)NC[C@@H]4CCCN5CCCC[C@H]45)c3C)ncc1CC2,35µM,5µM
O[C@H]1C[C@H](c2ccc(Cl)cc2)N(CC2CCCCC2)C[C@H]1n1cc(-c2ccc(F)cc2)nn1,.,.
C[C@@H]1CCCN1[C@@H]1C[S+](=O)([O-])N[C@@H]1COCc1ccccc1,.,.
N#Cc1cc2c(OCC(O)CN3CCN(C(c4ccccc4)c4ccccc4)CC3)cccc2[nH]1 (stereo unspecified),16µM,8.9µM
COC(=O)N[C@@H](c1cccc(C)c1)[C@]1(C(=O)OC)CCCC1=O,.[8.59 µM],?
COc1ccccc1N1CCN(c2nc(CNC(=O)C3CC34CCCC4)nc3ccccc23)CC1 (stereo unspecified),32µM,?
COCC=CC1=CC2=CC(=O)C(C)(OC(=O)c3cnc4ccccc4n3)C(=O)C2=CN1CCCCO (stereo unspecified),.[8.59 µM],.[8.59 µM]
CC=CCCN1C=C(C(=O)OCC)C(c2ccccc2)NC1=O (stereo unspecified),.[8.59 µM],.[8.59 µM]
Fc1ccc([C@@H]2CCNC[C@H]2COc2ccc3c(c2)OCO3)cc1,?,5.6µM
Cn1ccc2c(C=Cc3ccc(F)cc3)cc3c(c21)C1CCC3O1 (stereo unspecified),.,.
CCCCCCCCCCCCCCCCCC[N+](C)(C)CCC[Si](OC)(OC)OC,.,.
Cc1ccc(C(=O)N(Cc2cc3cccc(C)c3nc2N(C)C)CC2CCCO2)cc1 (stereo unspecified),.,.
CCOC(=O)NN=C1C[C@@H](O)[C@@H](O)[C@@H]2[C@H]3C(=O)N(c4ccc(F)cc4F)C(=O)[C@@H]3CC[C@H]12,.[8.59 µM],.[8.59 µM]
COc1ccc(N2C(=O)N3[C@H](c4ccccc4)[C@@H](C)C[C@H]4c5ccccc5C[C@]43C2=O)cc1,.[8.59 µM],.[8.59 µM]
SMILES,LASV entry inh,MARV entry inh
CC(C)C1C(=O)N(Cc2cn(CCC3OCCCO3)nn2)CCS(=O)(=O)N1Cc1ccc(-c2ccc(F)cc2)cc1 (stereo unspecified),.,?
O=C1[C@@H]2CSCCS(=O)(=O)N2C(=O)N1c1ccccc1,.,.
N[C@@]1(C(=O)O)CN[C@@H](C(=O)O)C1,.,28µM
COc1cccc([C@@H]2NC(=O)CC=C[C@H](C)[C@H](c3cccc(OC)c3)NC(=O)CC=C[C@H]2C)c1,.[8.59 µM],.[8.59 µM]
CC12C=C(C=CCCc3ccco3)C(C)(C1)[C@H](CCc1ccco1)CC2=O (stereo partly specified),.[8.59 µM],.[8.59 µM]
CN1C(=O)CC(=O)N(c2ccccc2)c2cc(Cl)ccc21,.,.
CC(C)(O)C#Cc1ccc(C(=O)NCCN2Cc3ccccc3OC(c3ccccc3F)C2)o1 (stereo unspecified),.,.
Cc1ccc(C)c(CN2CCc3nnc(CNC(=O)c4cc(C)oc4C)n3CC2)c1,.,+
COc1ccc2[nH]c(-c3cccc(F)c3)cc(=O)c2c1,.,?
COc1ccc(S(=O)(=O)N(CCO)c2ccccc2CN(C)CC=Cc2ccc(Cl)cc2)cc1,11.2µM,10µM
O=c1n(-c2ccccc2)c(=O)n2n1CC[C@@H]1C(=NOC[C@@H](O)COCc3ccco3)[C@H]3O[C@H]3[C@@H](O)[C@H]12,.[8.59 µM],.[8.59 µM]
C=CCOC(=O)C(C(C)=O)[C@@H](NC(=O)OC)c1ccc(Cl)cc1 (stereo partly specified),.[8.59 µM],.[8.59 µM]
O=C1c2ccccc2C(=O)N1CCCC[C@]12Cc3c(ccc4ccccc34)[C@H](O1)c1c(cc(-c3ccccc3)oc1=O)O2,.[8.59 µM],?
COC(=O)c1cc(CNC(=O)c2cccc(F)c2)cc(NC(=O)c2ccccc2OC)c1,?,141µM
Cc1c(N)nc(C(CC(N)=O)NCC(N)C(N)=O)nc1C(=O)NC(C(=O)NC(C)C(O)C(C)C(=O)NC(C(=O)NCCc1nc(-c2nc(C(=O)NCCCN[C@@H](C)c3ccccc3)cs2)cs1)C(C)O)C(O[C@@H]1O[C@@H](CO)[C@@H](O)[C@H](O)[C@@H]1O[C@H]1O[C@H](CO)[C@@H](O)[C@H](OC(N)=O)[C@@H]1O)c1cnc[nH]1 (stereo partly specified),3.5µM,3.2µM
CC(C(O)c1ccc(O)cc1)N1CCC(Cc2ccccc2)CC1 (stereo unspecified),.,10µM
COc1cc(OC)c2ccc(=O)oc2c1C(CCN1CCOCC1)c1ccc2c(c1)OCO2 (stereo unspecified),.,?
C[C@@H]1CC[C@H]2C(=O)N(Cc3cccc([N+](=O)[O-])c3)C[C@@H](O)CN2[C@@H]1c1ccc(Br)cc1,.[8.59 µM],.[8.59 µM]
CCOC(=O)C1CCCCN1C(=O)c1ccc(-n2cc(NC(=O)c3cccnc3)cn2)cc1 (stereo unspecified),.,.
COCc1cc2cc3c(cc2c2c(C(=O)OC)c(C(=O)OC)c(C(=O)OC(C)(C)C)n12)OCO3,/,.[8.59 µM]
CCCC[C@@H](C=O)NC(=O)[C@H](CC(C)C)NC(=O)OCc1ccccc1,20µM,?
COc1ccc(CCNC(=O)C(=O)c2c[nH]c3ccccc23)cc1,3.5µM,.
CCN1C(=NCCCCO)NC(c2cccc(C(F)(F)F)c2)C(C(=O)OC)=C1C (stereo unspecified),.[8.59 µM],.[8.59 µM]
FC(F)(F)c1cccc(-c2nn3ncccc3c2-c2ccnc(Nc3ccc4c(c3)OCCO4)n2)c1,/,4µM

# Assay outcomes (PubChem)
